Ten molecules from PubChem BioAssay (NCI) can be followed below.

The panel holds about 83,000 compounds, 20% with a hit somewhere; the sample as a whole holds those more often.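 Compound tested at a single concentration for 48 hours in 96-well plates; a percent growth value below 10 was scored as active.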 A number with no mark means an inactive call. Activity calls are given as the source filed them.

What all share (experiment): NCI-60 one-dose screen, 48 h (100 = growth as untreated, 0 = no growth, -100 = all killed)
The subject of one experiment is EKVX NSCLC. The note with it: 10 µM unless noted.
For a further experiment, the system named is SN12C renal. The conditions noted are these: 10 µM unless noted.
The next experiment relates to UO-31 renal. The conditions noted are these: 10 µM unless noted.
Another experiment relates to TK-10 renal. The conditions noted are these: 10 µM unless noted.
For a further experiment, the system named is ACHN renal. The conditions noted are these: 10 µM unless noted.
For the next experiment, the system named is A498 renal. The conditions noted are these: 10 µM unless noted.
Another experiment relates to CCRF-CEM leukemia. The note with it: 10 µM unless noted.
The next experiment has as its system OVCAR-8 ovarian. The note with it: 10 µM unless noted.
The test system of the next experiment is OVCAR-5 ovarian. The conditions noted are these: 10 µM unless noted.
Another experiment concerns OVCAR-4 ovarian. The note with it: 10 µM unless noted.
In the next experiment the test system is SK-OV-3 ovarian. The note with it: 10 µM unless noted.
The next experiment has as its system IGROV1 ovarian. The conditions noted are these: 10 µM unless noted.
In another experiment the test system is HS 578T breast. The conditions noted are these: 10 µM.
A further experiment relates to NCI/ADR-RES ovarian. The conditions noted are these: 10 µM unless noted.
For another experiment, the system named is OVCAR-3 ovarian. The conditions noted are these: 10 µM unless noted.
The subject of a further experiment is CAKI-1 renal. The conditions noted are these: 10 µM unless noted.
In a further experiment the test system is MOLT-4 leukemia. The conditions noted are these: 10 µM unless noted.
The next experiment deals with SR leukemia. The conditions noted are these: 10 µM unless noted.
A further experiment concerns RPMI-8226 leukemia. The note with it: 10 µM unless noted.

As for `CC(=O)OC1Oc2cc(C)c(C)cc2-c2oc(=O)c(-c3ccc(F)cc3)cc21` (centres undefined), the growth in the experiment on EKVX NSCLC was 81.7%; in the experiment on SN12C renal, 83.2%; with UO-31 renal, 62.2%; with TK-10 renal it was 120%; with ACHN renal, 89.5%; with A498 renal it was 47.9%. The growth in the experiment on CCRF-CEM leukemia was 36%; with OVCAR-8 ovarian it was 81.9%; in the experiment on OVCAR-5 ovarian, 86.2%; in the experiment on OVCAR-4 ovarian, 73.2%; in the experiment on SK-OV-3 ovarian, 79.1%; in the experiment on IGROV1 ovarian, 54.4%. The growth is 60.5% with HS 578T breast and 28.5% in the experiment on NCI/ADR-RES ovarian.

As for `C1=C\CCCCN2CC[C@H]3[C@H](CCCC/C=C\CCCN4C[C@@H](CCCCC/1)C[C@@H]3C4)C2`, the growth with EKVX NSCLC is 108%; in the experiment with SN12C renal, 81.2%; in the experiment on UO-31 renal, 14.6%; with TK-10 renal it was 109%; with ACHN renal, 23.4%; in the experiment with A498 renal, -11.8% (active). The growth in the experiment on CCRF-CEM leukemia was 7.61% (active); in the experiment with OVCAR-8 ovarian, 77.4%; in the experiment with OVCAR-5 ovarian, 87.6%; in the experiment on OVCAR-4 ovarian it was 74.2%; with SK-OV-3 ovarian it was 83.9%; with OVCAR-3 ovarian, 49.1%. Further, the figures for the growth in the experiment on HS 578T breast and with NCI/ADR-RES ovarian were 9.63% (active) and 77.5%, respectively.

As to `CN(C)CCOc1nc2c3cccnc3cc(-c3cccc(Cl)c3)c2c2ncccc12`, the growth is 34.3% in the experiment with EKVX NSCLC; 38.2% with UO-31 renal; 28.5% in the experiment on TK-10 renal; 6.48% (active) with ACHN renal; 28.1% in the experiment with CAKI-1 renal; 43.7% with A498 renal. Moreover, the growth in the experiment with CCRF-CEM leukemia was 6.83% (active); with MOLT-4 leukemia it was -9.06% (active); in the experiment on SR leukemia, 0.455% (active); in the experiment with RPMI-8226 leukemia it was -21.6% (active); with OVCAR-8 ovarian, 14.7%; with OVCAR-5 ovarian, 45.5%. For the same molecule, the growth was 20.6% with OVCAR-4 ovarian; 45% in the experiment on SK-OV-3 ovarian; 30.9% in the experiment with IGROV1 ovarian; 17.8% with OVCAR-3 ovarian; 43.1% in the experiment on HS 578T breast; 18.7% in the experiment on NCI/ADR-RES ovarian.

As for `CCOC(=O)C(=CNc1ccccc1Cl)C(=O)OCC`, the growth with EKVX NSCLC is 106%; in the experiment on SN12C renal, 101%; in the experiment with UO-31 renal, 89.1%; in the experiment with TK-10 renal, 99.3%; in the experiment on A498 renal, 5.74% (active); in the experiment on CCRF-CEM leukemia it was 85.8%. Also, the growth with OVCAR-8 ovarian is 91.4%; in the experiment with OVCAR-5 ovarian, 100%; in the experiment with OVCAR-4 ovarian, 91.7%; with SK-OV-3 ovarian, 113%; with IGROV1 ovarian, 91.1%; with HS 578T breast, 129%. Further, in the experiment on NCI/ADR-RES ovarian, the growth was 91.4%.

Turning to `COc1cc(-c2csc(NC(=O)Nc3cccc(C(F)(F)F)c3)n2)cc(OC)c1OC`, the growth with EKVX NSCLC is 38.3%; in the experiment with UO-31 renal it was 46%; in the experiment on ACHN renal, 31.3%; in the experiment with CAKI-1 renal, 48.2%; in the experiment on A498 renal, 59.1%; in the experiment on CCRF-CEM leukemia, 28.1%. Moreover, the growth in the experiment on MOLT-4 leukemia is 18.1%; in the experiment on SR leukemia, 67.3%; in the experiment on RPMI-8226 leukemia, 18.6%; with OVCAR-8 ovarian, 22.6%; in the experiment with OVCAR-5 ovarian, 80.3%; in the experiment with OVCAR-4 ovarian, 29.9%. In addition, the growth in the experiment with SK-OV-3 ovarian is 80.7%; with IGROV1 ovarian, 59.6%; in the experiment with OVCAR-3 ovarian, 37.7%; in the experiment on HS 578T breast, 71.2%; in the experiment with NCI/ADR-RES ovarian, 26.5%.

Turning to `N#Cc1c(N)n(C2OC(CO)C(O)C2O)c2ncnc(N)c12` (centres undefined), the growth with EKVX NSCLC is -20.3% (active); in the experiment on SN12C renal, 6.49% (active); in the experiment on UO-31 renal, -42.1% (active); in the experiment on TK-10 renal, -9.6% (active); in the experiment with ACHN renal it was 8.86% (active); with CCRF-CEM leukemia, -45.1% (active). For the same molecule, the growth in the experiment on OVCAR-8 ovarian is -13.1% (active); in the experiment on OVCAR-5 ovarian, -11.4% (active); in the experiment on OVCAR-4 ovarian, 0.621% (active); in the experiment on SK-OV-3 ovarian it was -0.358% (active); in the experiment with IGROV1 ovarian, -63% (active); in the experiment with OVCAR-3 ovarian it was -62.1% (active). Moreover, the growth in the experiment on HS 578T breast is -19.2% (active); with NCI/ADR-RES ovarian, -7.81% (active).

On to `ClCc1cccc(CSc2ncnc3c2ncn3Cc2cccc(CCl)c2)c1`, for which the growth is 92.9% in the experiment on EKVX NSCLC; 2.77% (active) in the experiment on SN12C renal; 40.6% with UO-31 renal; 48.4% in the experiment with TK-10 renal; 96.4% in the experiment with CAKI-1 renal; 76.2% in the experiment on A498 renal. Moreover, the growth is 3.41% (active) in the experiment on CCRF-CEM leukemia; 5.6% (active) in the experiment with MOLT-4 leukemia; -10.6% (active) with RPMI-8226 leukemia; -16.4% (active) in the experiment with OVCAR-8 ovarian; 116% with OVCAR-5 ovarian; 8.74% (active) in the experiment on OVCAR-4 ovarian. The growth is 65.5% in the experiment with SK-OV-3 ovarian; 14% in the experiment on IGROV1 ovarian; 28.4% in the experiment on OVCAR-3 ovarian; 47.7% with HS 578T breast; -6.49% (active) with NCI/ADR-RES ovarian.

Take `O=C1/C(=C\c2cccn2C(=O)c2ccccc2)c2ccccc2N1c1c(Cl)cccc1Cl`: the growth is 80.5% in the experiment with EKVX NSCLC; 66.8% in the experiment on UO-31 renal; 79% with ACHN renal; 87.8% with CAKI-1 renal; 90.4% in the experiment with A498 renal; 14.3% in the experiment with CCRF-CEM leukemia. In addition, the growth in the experiment on MOLT-4 leukemia is 27.9%; in the experiment with SR leukemia, 25%; in the experiment on RPMI-8226 leukemia it was 69.6%; in the experiment with OVCAR-8 ovarian, 87%; with OVCAR-5 ovarian, 87.9%; with OVCAR-4 ovarian it was 59.4%. The growth was 95% in the experiment on SK-OV-3 ovarian; 71.2% in the experiment with IGROV1 ovarian; 70.4% with OVCAR-3 ovarian; 95.6% in the experiment on HS 578T breast; 82.2% with NCI/ADR-RES ovarian.

Take `O=C1/C(=C\c2cccn2Cc2ccc(F)cc2)c2ccccc2N1c1c(Cl)cccc1Cl`: the growth was 54.6% in the experiment on EKVX NSCLC; 51.8% in the experiment on UO-31 renal; 81% with TK-10 renal; 62.9% in the experiment with ACHN renal; 67.5% with CAKI-1 renal; 106% with A498 renal. Moreover, the growth with CCRF-CEM leukemia was 83%; in the experiment with SR leukemia it was 76%; in the experiment on RPMI-8226 leukemia, 74.6%; in the experiment on OVCAR-8 ovarian, 81.5%; in the experiment on OVCAR-5 ovarian, 81.9%; with OVCAR-4 ovarian, 34.1%. Further, the growth in the experiment with SK-OV-3 ovarian was 96.2%; with IGROV1 ovarian, 55.8%; in the experiment on OVCAR-3 ovarian it was 80.7%; in the experiment on HS 578T breast, 92.9%; with NCI/ADR-RES ovarian, 76.1%.

On to `CCOC(=O)C1=C(C)NC(SCc2nnc(-c3ccc(Cl)cc3)o2)=NC1c1ccc(Cl)cc1` (centres undefined), for which the growth was 80.2% with EKVX NSCLC; 48.7% with UO-31 renal; 77.5% in the experiment with TK-10 renal; 64.1% with ACHN renal; 61.6% in the experiment with CAKI-1 renal; 80.7% in the experiment with A498 renal. In addition, the growth in the experiment with CCRF-CEM leukemia is 39.7%; in the experiment on MOLT-4 leukemia, 7.02% (active); in the experiment on SR leukemia, 42.9%; with RPMI-8226 leukemia it was 35.8%; in the experiment on OVCAR-8 ovarian, 74.8%; with OVCAR-5 ovarian, 89.6%. The growth with OVCAR-4 ovarian is 70%; in the experiment on SK-OV-3 ovarian it was 82.6%; in the experiment on IGROV1 ovarian it was 62.3%; in the experiment with OVCAR-3 ovarian it was 70.8%; in the experiment with HS 578T breast it was 83.7%; with NCI/ADR-RES ovarian, 69.9%.
